Experimental data reported in PubChem BioAssay AID1159580 (chemical genetic matrix, 2015).
Screen size: about 5,500 compounds; about 2,000 (36%) were called active. Not shown: some 18% with an inconclusive outcome. No stated cut-off is given here; in the data, active means normalized growth mostly below about 0.91 (no sharp cut-off); inconclusive means no clear call, values can overlap the other calls; inactive means mostly above about 0.92. The list shows a part of the results.

Test: chemical genetic growth profiling, strain panel (AID 1159580);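 further: tested at 20 µM; growth read once vehicle control cultures reached saturation at 30 °C; 1 = growth at the plate median or of vehicle wells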
Settings: growth OD

Measured: normalized growth

NCc1ccc(S(N)(=O)=O)cc1
inactive: S. cerevisiae deletion strains, locus YKL009W, strain mrt4, stronger effect = lower value 0.974 | S. cerevisiae deletion strains, locus YKL068W, stronger effect = lower value 0.987 | S. cerevisiae deletion strains, locus YKL085W, strain MDH1 (second series), stronger effect = lower value 0.982 | S. cerevisiae deletion strains, locus YKL085W, strain MDH1, stronger effect = lower value 0.982 | S. cerevisiae deletion strains, locus YKL160W, strain elf1, stronger effect = lower value 1.06 | S. cerevisiae deletion strains, locus YKL190W, strain CNB1, stronger effect = lower value 1.01 | S. cerevisiae deletion strains, locus YKR001C, strain vps1, stronger effect = lower value 1.02 | S. cerevisiae deletion strains, locus YKR026C, strain gcn3, stronger effect = lower value 1.01 | S. cerevisiae deletion strains, locus YKR091W, strain srl3, stronger effect = lower value 1 | S. cerevisiae deletion strains, locus YLL001W, strain dnm1, stronger effect = lower value 1.05 | S. cerevisiae deletion strains, locus YLL026W, stronger effect = lower value 1 | S. cerevisiae deletion strains, locus YLL041C, strain sdh2, stronger effect = lower value 0.996 | S. cerevisiae deletion strains, locus YLR027C, strain aat2, stronger effect = lower value 1.01 | S. cerevisiae deletion strains, locus YLR039C, strain RIC1, stronger effect = lower value 0.986 | S. cerevisiae deletion strains, locus YLR058C, strain SHM2, stronger effect = lower value 0.984 | S. cerevisiae deletion strains, locus YLR102C, strain apc9, stronger effect = lower value 0.988 | S. cerevisiae deletion strains, locus YLR113W, strain HOG1, stronger effect = lower value 1.01 | S. cerevisiae deletion strains, locus YLR221C, strain rsa3, stronger effect = lower value 1.05 | S. cerevisiae deletion strains, locus YLR258W, strain gsy2, stronger effect = lower value 1.01 | S. cerevisiae deletion strains, locus YLR262C, strain YPT6 (second series), stronger effect = lower value 1.04 | S. cerevisiae deletion strains, locus YLR262C, strain YPT6, stronger effect = lower value 1.02 | S. cerevisiae deletion strains, locus YLR268W, strain sec22, stronger effect = lower value 0.988 | S. cerevisiae deletion strains, locus YLR320W, strain mms22, stronger effect = lower value 1.06 | S. cerevisiae deletion strains, locus YLR330W, strain CHS5, stronger effect = lower value 0.989 | S. cerevisiae deletion strains, locus YLR342W, strain FKS1 (second series), stronger effect = lower value 1 | S. cerevisiae deletion strains, locus YLR342W, strain FKS1, stronger effect = lower value 1.01 | S. cerevisiae deletion strains, locus YLR357W, strain rsc2, stronger effect = lower value 1.01 | S. cerevisiae deletion strains, locus YLR370C, strain arc18, stronger effect = lower value 1.01 | S. cerevisiae deletion strains, locus YLR371W, strain rom2, stronger effect = lower value 0.985 | S. cerevisiae deletion strains, locus YLR384C, strain iki3, stronger effect = lower value 1.01 | S. cerevisiae deletion strains, locus YLR418C, strain cdc73, stronger effect = lower value 0.954 | S. cerevisiae deletion strains, locus YML016C, strain PPZ1, stronger effect = lower value 0.995 | S. cerevisiae deletion strains, locus YML032C, strain rad52, stronger effect = lower value 0.99 | S. cerevisiae deletion strains, locus YML120C, strain ndi1, stronger effect = lower value 1.04 | S. cerevisiae deletion strains, locus YML124C, strain tub3, stronger effect = lower value 0.99 | S. cerevisiae deletion strains, locus YMR058W, strain fet3, stronger effect = lower value 1.02 | S. cerevisiae deletion strains, locus YMR078C, strain ctf18, stronger effect = lower value 0.978 | S. cerevisiae deletion strains, locus YMR125W, strain sto1, stronger effect = lower value 1.04 | S. cerevisiae deletion strains, locus YMR129W, stronger effect = lower value 1 | S. cerevisiae deletion strains, locus YMR205C, strain PFK2, stronger effect = lower value 1.05 | S. cerevisiae deletion strains, locus YMR223W, strain ubp8, stronger effect = lower value 0.962 | S. cerevisiae deletion strains, locus YMR231W, strain pep5, stronger effect = lower value 0.993 | S. cerevisiae deletion strains, locus YMR263W, strain SAP30, stronger effect = lower value 0.999 | S. cerevisiae deletion strains, locus YMR307W, strain GAS1, stronger effect = lower value 1.01 | S. cerevisiae deletion strains, locus YNL067W, strain RPL9B, stronger effect = lower value 1 | S. cerevisiae deletion strains, locus YNL071W, strain lat1, stronger effect = lower value 1.01 | S. cerevisiae deletion strains, locus YNL153C, strain GIM3, stronger effect = lower value 1.01 | S. cerevisiae deletion strains, locus YNL183C, strain NPR1, stronger effect = lower value 0.956 | S. cerevisiae deletion strains, locus YNL209W, strain ssb2, stronger effect = lower value 1 | S. cerevisiae deletion strains, locus YNL233W, strain BNI4, stronger effect = lower value 0.99 | S. cerevisiae deletion strains, locus YNL248C, strain rpa49, stronger effect = lower value 1.04 | S. cerevisiae deletion strains, locus YNL250W, strain rad50, stronger effect = lower value 0.967 | S. cerevisiae deletion strains, locus YNL271C, strain bni1, stronger effect = lower value 0.985 | S. cerevisiae deletion strains, locus YNL298W, strain CLA4, stronger effect = lower value 0.991 | S. cerevisiae deletion strains, locus YNL307C, strain MCK1, stronger effect = lower value 0.992 | S. cerevisiae deletion strains, locus YNL322C, strain KRE1 (second series), stronger effect = lower value 1.02 | S. cerevisiae deletion strains, locus YNL322C, strain KRE1, stronger effect = lower value 0.999 | S. cerevisiae deletion strains, locus YNR049C, strain mso1, stronger effect = lower value 0.999 | S. cerevisiae deletion strains, locus YNR052C, strain pop2, stronger effect = lower value 0.987 | S. cerevisiae deletion strains, locus YOL006C, strain TOP1, stronger effect = lower value 0.97 | S. cerevisiae deletion strains, locus YOL012C, strain htz1 1.28 | S. cerevisiae deletion strains, locus YOL147C, strain pex11, stronger effect = lower value 0.985 | S. cerevisiae deletion strains, locus YOR001W, strain rrp6, stronger effect = lower value 0.972 | S. cerevisiae deletion strains, locus YOR061W, strain CKA2, stronger effect = lower value 0.993 | S. cerevisiae deletion strains, locus YOR069W, strain VPS5, stronger effect = lower value 0.99 | S. cerevisiae deletion strains, locus YOR070C, strain gyp1, stronger effect = lower value 1.01 | S. cerevisiae deletion strains, locus YOR080W, strain dia2, stronger effect = lower value 0.996 | S. cerevisiae deletion strains, locus YOR083W, strain WHI5, stronger effect = lower value 1.06 | S. cerevisiae deletion strains, locus YOR106W, strain vam3, stronger effect = lower value 1.06 | S. cerevisiae deletion strains, locus YOR136W, strain idh2, stronger effect = lower value 0.992 | S. cerevisiae deletion strains, locus YOR144C, strain elg1, stronger effect = lower value 0.987 | S. cerevisiae deletion strains, locus YOR184W, strain ser1, stronger effect = lower value 1 | S. cerevisiae deletion strains, locus YOR231W, strain MKK1, stronger effect = lower value 1.01 | S. cerevisiae deletion strains, locus YOR265W, strain rbl2, stronger effect = lower value 1.02 | S. cerevisiae deletion strains, locus YOR270C, strain vph1, stronger effect = lower value 1.06 | S. cerevisiae deletion strains, locus YOR290C, strain snf2, stronger effect = lower value 1.02 | S. cerevisiae deletion strains, locus YOR316C, strain cot1, stronger effect = lower value 0.993 | S. cerevisiae deletion strains, locus YPL051W, strain arl3, stronger effect = lower value 1.03 | S. cerevisiae deletion strains, locus YPL055C, strain LGE1, stronger effect = lower value 1.01 | S. cerevisiae deletion strains, locus YPL078C, strain atp4, stronger effect = lower value 1.06 | S. cerevisiae deletion strains, locus YPL106C, strain sse1, stronger effect = lower value 1.03 | S. cerevisiae deletion strains, locus YPL240C, strain hsp82, stronger effect = lower value 1.01 | S. cerevisiae deletion strains, locus YPL241C, strain CIN2, stronger effect = lower value 0.998 | S. cerevisiae deletion strains, locus YPL256C, strain CLN2, stronger effect = lower value 1.01 | S. cerevisiae deletion strains, locus YPR119W, strain clb2, stronger effect = lower value 0.993 | S. cerevisiae deletion strains, locus YPR141C, strain kar3, stronger effect = lower value 0.976 | S. cerevisiae deletion strains, locus YPR163C, strain tif3, stronger effect = lower value 0.995 | S. cerevisiae deletion strains, locus YPR167C, strain met16, stronger effect = lower value 0.99 | S. cerevisiae deletion strains, strain wtn01, stronger effect = lower value 0.987 | S. cerevisiae strains, strain wild type, stronger effect = lower value 1.01
